# The campaign covered roughly 310,000 compounds. About 11,000 (3.5%) were called active. Where a call stands in place of a potency, no number is given. Another 8% or so got no clear call; they are omitted. For the sample, actives were picked, then their nearest neighbours and some compounds at random. Values without a mark were called inactive. Calls come from the whole dose curve; as a rule, active = well fitted inhibition curve with a large enough effect; inconclusive = small, poorly fitted or top-dose-only effect, or effect the other way; inactive = flat fitted curve, though single readings scatter.
# Assay: VP16 counterscreen qHTS for inhibitors of ROR gamma transcriptional activity;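 note: Gal4-VP16 expression switched on by copper sulfate through the metallothionein promoter; nearly all actives have a fitted effect of over 50% in size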
# Details: Drosophila S2 Gal4-VP16 UAS-luciferase, luminescence, 20 h; series mostly up to 53.6 µM
# Text: NIH Molecular Libraries Probe Production Network [MLPCN]
# NIH Chemical Genomics Center [NCGC]
# Assay Provider: Dan Littman, New York University
# The retinoic acid-related orphan receptor (ROR) gamma is a transcription factor that has a central role in the differentiation of Th17 cells, a subset of T helper cells that secrete the inflammatory cytokines IL-17, IL-17F, and IL-22. Th17 cells have been implicated in graft versus host disease, autoimmune disease and asthma. ROR gamma is induced in naive T helper cells in the presence of TGF-beta combined with IL-6, IL-21, or IL-23, and thereafter directs the expression of the Th17 lineage cytokines. To identify nonspecific inhibitors, a Drosophila Schneider cell line was stably transfected with two vectors: a gene expressing a fusion of the Gal4 DNA binding domain and VP16 transactivation domain under the control of the metallothionine promoter and a Photinus luciferase reporter regulated by the Gal4 binding site enhancer, UAS. […] Small molecule inhibitors that inhibit components common to the RORgt and VP16 assays, such as the Gal4 DNA binding domain or the UAS luciferase reporter, will be active in both assays and thus scored as nonspecific.
# For screening, 600 cells in 4 uL/well were dispensed into white solid 1536-well plates (Grenier) using a solenoid-based dispenser. Following transfer of 23 nL compound or DMSO vehicle by a pin tool, the plates were incubated 1 hr at ambient temperature, and 1 uL/well copper sulfate (700 uM final concentration) was added. The plates were centrifuged 15 s at 1000 RPM and incubated 20 hr at ambient temperature. After addition of 1.5 uL Photinus luciferase detection reagent, the plates were incubated 10 min at ambient temperature and then read by a ViewLux (Perkin Elmer) to detect luminescence.
# Potency is the fitted concentration of half-maximal effect.
Structure (SMILES),Potency,"activity, negative = inhibition"
O=C(/C=C/c1ccco1)NC(=S)N1CCCCC1,22.4 µM (active),
O=C(CN(c1cc(C(F)(F)F)ccc1Cl)S(=O)(=O)c1ccccc1)NCc1cccnc1,inactive,
CCOC(=O)c1c(C)[nH]c2c1-c1ccccc1C(=O)C2=O,2.82 µM (active),
CC(C)c1ccc(N2CCN(C(=O)c3ccccc3NC(=O)/C=C(\C(=O)O)c3ccccc3)CC2)cc1,1.12 µM (active),
CCOC(=O)c1c(-c2cccc(C)c2)csc1NC(=O)c1c(-c2ccccc2)noc1C,inactive,
COc1ccc(NC(=O)Cn2ncn3c(cc4ccccc43)c2=O)c(OC)c1OC,inactive,
Cc1cc(C(=O)CSc2nc(N)cc(=O)[nH]2)c(C)n1-c1cccc(F)c1,17.8 µM (active),
COc1ccccc1-c1n[nH]c2c1[C@H](C)CC[C@H]2C(C)C,12.6 µM (active),
O=[N+]([O-])c1ccccc1/C=N/n1c(COc2ccccc2)n[nH]c1=S,inactive,
COc1ccc(C(=O)Nc2cccnc2)cc1C(=O)Nc1cccnc1,inactive,
Cc1ccc(-c2ccc(=O)n(Cc3ccc(F)cc3Cl)n2)cc1,inactive,
CCOC(=O)c1cccc(NC(=O)C2CCN(c3ncnc4c3nc3n4CCCCC3)CC2)c1,inactive,
CC(NC(=S)Nc1ccccc1)C1COc2ccccc2O1 (stereo unspecified),5.01 µM (active),
COc1ccc(-n2nc(C(=O)NCC(=O)N3CCN(c4ccccc4OC)CC3)c3ccccc3c2=O)c(OC)c1,inactive,
COc1ccc(CNc2ncnc3ccccc23)cc1,7.08 µM (active),
O=C(N/N=C/c1ccc([N+](=O)[O-])cc1)c1c[nH]c2ccccc12,inactive,
C=CCN1CCN(C(=O)CCCc2ccccc2)CC1,7.94 µM (active),
O=c1cc(-c2ccc(O)c(O)c2)oc2cccc(O)c12,12.6 µM (active),
COC(=O)c1ccc(N2CCOCC2)c(NC(=O)c2ccc3c(c2)OCCO3)c1,inactive,
Cc1ccc(-c2csc(NNC(=O)c3ccccc3)n2)cc1,7.08 µM (active),
C=CCSc1nnc(N2C(=O)C(O)=C(C(=O)c3ccco3)C2c2ccc(F)cc2)s1 (stereo unspecified),inactive,
CN(C)S(=O)(=O)c1cccc(C(=O)OCC(=O)N2CCCC2=O)c1,inactive,

Structure (SMILES),Potency,"activity, negative = inhibition"
Cc1ccc(C)c(NC(=O)c2cc(-c3cc(C)cc(C)c3O)n[nH]2)c1,inactive,
CCC(=O)Nc1ccc(C(=O)Nc2ccc3c(c2)C(=O)N(CC2CCCO2)C3=O)cc1 (stereo unspecified),inactive,
COc1ccc(C(CNC(=O)COc2ccccc2OC)N2CCCCC2)cc1 (stereo unspecified),inactive,
CCC(=O)c1ccc(OCC(=O)Nc2ccc3nc(C)sc3c2)cc1,inactive,
COc1ccccc1NC(=O)CSc1nc2sc3c(c2c(=O)n1-c1ccccc1)CCN(C)C3,inactive,
COc1ccc(N(C(=O)c2snc(C(N)=O)c2N)C(C(=O)NC2CCCC2)c2ccco2)cc1OC (stereo unspecified),inactive,
CC1=NN(C(=O)c2ccc(Br)cc2)C(O)(c2ccccc2)C1 (stereo unspecified),,-2.82% [at 10 µM]
Cc1ccc(Nc2nc(N)nc(CSc3nnc(C)s3)n2)cc1,inactive,
Cc1cc(N/N=C/c2ccccc2F)c2ccccc2n1,inactive,
Cc1ccc(C(=O)NCCNC(=O)c2ccccc2)cc1,inactive,
COCc1ccc(C(=O)NC2CC(C)(C)Cc3c2cnn3-c2ccc(C)cc2)o1 (stereo unspecified),inactive,
Cc1nc2ccccc2c(C)c1C(=O)c1ccc(F)cc1,inactive,
Cc1cc(C)cc(NS(=O)(=O)Cc2ccccc2)c1,inactive,
CCOC(=O)c1cccnc1NC(=O)c1ccncc1,inactive,
Cc1cc(/C=N/Nc2ccc([N+](=O)[O-])cn2)c(C)n1-c1cccc(C(=O)O)c1,inactive,
Cc1ccc(Nc2ncnc3c2cnn3C)c(C)c1,inactive,
CCOc1ccc(CN2CCN(CCCc3ccccc3)C(CCO)C2)cc1 (stereo unspecified),inactive,
CC(=O)Nc1cccc(NC(=O)CSc2nccn2Cc2ccc(F)cc2)c1,inactive,
O=C(Nc1ccc(Cl)cn1)Nc1cccs1,14.1 µM (active),
CCOC(=O)c1cnc(Nc2nc3ccccc3o2)nc1CSC(=S)N1CCCCC1,1 µM (active),
CCOC(=O)[C@@H]1[C@H]2COc3cc(OC)ccc3[C@H]2N2C(=O)N(c3ccc(F)cc3)C(=O)[C@]12C,inactive,
Cc1ccc(/C=N/NC(=O)Cn2nc(C)c(Br)c2C)o1,inactive,

Structure (SMILES),Potency,"activity, negative = inhibition"
C=C(C(C)=O)C(O)c1cccs1 (stereo unspecified),inactive,
C=C(C)CNC(=S)/N=c1\scc(C)n1CC,8.91 µM (active),
Cn1c(NC(=O)c2ccccc2)nc2ccccc21,1.26 µM (active),
Cc1cc(CN(C)C(=O)c2cc(COc3ccc(C)c(C)c3)on2)n[nH]1,inactive,
O=C(NCc1cccc(Cl)c1)C1CCC(=O)N(C2CC2)C1 (stereo unspecified),inactive,
O=C(CO/N=C/c1ccccc1OC(F)F)NC1CCCC1,inactive,
Cc1ccccc1-n1cc(CNC(=O)C2CCC(=O)N(C3CC3)C2)cn1 (stereo unspecified),inactive,
CCc1ccccc1N(CC(=O)NCC1CCCO1)C(=O)CCC(=O)Nc1nccs1 (stereo unspecified),inactive,
O=C1CCN(CCc2ccccc2)CCN1CCOc1ccccc1,inactive,
COc1ccc(/C=N/Nc2cc(N3CCOCC3)nc(C)n2)c(OC)c1,inactive,
COc1ccccc1NC(=O)/C=C/C(N)=O,4.47 µM (active),
CCOc1ccc(/C=N\NC(=O)c2c(C)nc3cc(C)ccn23)cc1,inactive,
Nc1nonc1-n1nnc(C(=O)N/N=C/c2cc(Br)ccc2O)c1CSC1=NCCS1,4.47 µM (active),
O=C(Nc1ccn(Cc2ccccc2)n1)c1n[nH]c([N+](=O)[O-])c1Cl,11.2 µM (active),
O=C(N/N=C/c1cccc(Br)c1)c1ccc(N2CCCC2=O)cc1,inactive,
C/C(=C\C(=O)c1ccc(Br)cc1)N1CCCCC1,inactive,
CC1=NN(Cc2ccccc2)C(=O)/C1=C/c1ccc(N(C)C)cc1,inactive,
CC(=O)Nc1ccc(-c2nc3ccccc3o2)cc1,inactive,
COc1cccc(NC(C)=[N+](C)CCNS(=O)(=O)c2ccc(Cl)cc2)c1,inactive,
CC(=O)NC(=S)Nc1ccc(NC(=S)NC(=O)c2ccc([N+](=O)[O-])cc2)cc1,inactive,
CCN(CC)S(=O)(=O)c1ccc(-c2cn3ccc(C)cc3n2)cc1,inactive,
COCCNC(=S)N(CCc1c(C)[nH]c2ccc(C)cc12)Cc1cccnc1,inactive,

Structure (SMILES),Potency,"activity, negative = inhibition"
CCCOc1ccc(C2=CSC3=NCCN23)cc1Cl,inactive,
CC(C)NC(=O)C(c1ccc(F)cc1)N(C(=O)CCC(=O)Nc1ccccn1)c1ccccc1F (stereo unspecified),inactive,
CCC1(C)Cc2c(sc3[nH]c(=S)n(Cc4ccccc4)c(=O)c23)CO1 (stereo unspecified),1.26 µM (active),
Oc1c(C(c2ccccn2)N2CCOCC2)ccc2cccnc12 (stereo unspecified),2.82 µM (active),
O=C(CCc1ccccc1)NNC(=O)c1ccc(Br)cc1,inactive,
CN(C)CCN(C(=O)C1=COCCO1)c1nc2ccc(Cl)cc2s1,inactive,
Oc1ccc(-c2cccc(-c3ccc(O)cc3)c2)cc1,inactive,
O=C(CCCO)N/N=C/c1cc(Br)ccc1O,12.6 µM (active),
Cc1cccc(C(=O)Nc2ccc(Oc3cnccn3)cc2)c1,inactive,
COc1cc(/C=C2\C(=N)N3N=C(CC(=O)N4CCOCC4)SC3=NC2=O)cc(OC)c1OC,inactive,
O=C(NC(=S)NC1CCCCC1)c1ccc(Cl)cc1,inactive,
O=C(Nc1ccc(Br)cc1)c1cc(S(=O)(=O)Nc2ccccn2)ccc1Cl,inactive,
COc1ccc(NC(=O)N2CCC(Cc3ccccc3)CC2)cc1,inactive,
CC(=O)N1c2ccc(S(=O)(=O)N3CCC(C(=O)NCc4ccc(F)cc4)CC3)cc2CC1C (stereo unspecified),inactive,
COc1ccc(OC)c(NC(=O)c2ccc3c(c2)C(=O)N(c2ccc(OC(C)=O)cc2)C3=O)c1,inactive,
O=C(NCCS(=O)(=O)N1CCN(c2ccccc2F)CC1)c1ccc(Br)o1,inactive,
COC(=O)[C@H](Cc1ccccc1)NC(=O)Nc1ccc(OC)cc1,inactive,
COC(=O)[C@H](C)NC(=O)Nc1ccc(OC(F)(F)F)cc1,inactive,
Cc1cccc(S(=O)(=O)CC(=O)Nc2nc(-c3ccccc3)cs2)c1,inactive,
Cc1ccc(NC2CCCN(C(=O)CCc3cn[nH]c3)C2)cc1C (stereo unspecified),inactive,
Cn1cc(S(=O)(=O)Nc2ccc(Cl)cc2Cl)c(=O)n(C)c1=O,inactive,
Cc1ccc(Oc2ccc(N)cc2)cc1,inactive,

Structure (SMILES),Potency,"activity, negative = inhibition"
CCOc1ccc2[nH]c(C(=O)N/N=C/c3cccc(OC)c3OC)cc2c1,inactive,
Clc1ccc(-c2nnc(SCc3nc4ccccc4s3)o2)cc1,inactive,
C[C@H](NC(=O)OC(C)(C)C)c1nnc(SCC(N)=O)o1,inactive,
NC(=O)c1cc2ccccc2o/c1=N/NC(=O)c1cccc(F)c1,inactive,
CC1CCN(Cc2nc(-c3ccc(Cl)cc3)no2)CC1,inactive,
Cc1ccc2occ(/C=N/NC(=O)c3ccccc3C)c(=O)c2c1,inactive,
Cn1cccc1C(=O)N1CCc2ccccc2C1,inactive,
Cc1nc2ccccc2nc1N/N=C/c1ccc(O)cc1O,15.8 µM (active),
N#CNC1=NCN(CCc2ccccc2)CN1,inactive,
COc1cccc(N2CCN(c3ccc4nnc(CCC(=O)N5CCN(C)CC5)n4n3)CC2)c1,inactive,
COc1ccc(NC(=O)COc2ccc(C(=O)c3ccc(F)cc3)cc2)cc1S(N)(=O)=O,inactive,
COc1ccc(CNC(=O)CN(C(=O)c2csnn2)c2cnc3ccccc3c2)cc1,inactive,
CCCCCCC(O)(CCN1CCCCC1)c1ccccc1 (stereo unspecified),inactive,
O=C(Nc1nnc(-c2ccccc2)o1)c1cc(-c2cccs2)nc2ccccc12,1 µM (active),
Fc1ccccc1/C=N/n1c(-c2cccnc2)n[nH]c1=S,inactive,
O=C(c1ccc(S(=O)(=O)N2CCCC2)cc1)N1CCN(c2ccccc2F)CC1,inactive,
COc1ccc(NC(=O)CSc2nncc(=O)n2N)cc1OC,inactive,
Cc1noc(C)c1C(=O)OCC(=O)/C=C1\N(C)c2ccccc2C1(C)C,inactive,

# From PubChem BioAssay AID2546 (National Center for Advancing Translational Sciences (NCATS), 2010)
